# Laboratory results reported in PubChem BioAssay (NCI).
# This is part of a sample that, as a whole, favours compounds with a hit. Of some 79,000 tested, about 15% had one in any assay. Unmarked numbers belong to inactive results. Activity calls are given as the source filed them. Cut-off read from the data, not from the text of the source: active = growth inhibition above about 70%; inactive = the rest.
# How the values were obtained:
# [1] = NCI Yeast Anticancer Drug Screen. Data for the rad52 strain (AID 147);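 note: 0% = growth of vehicle-treated control cultures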; conditions: S. cerevisiae rad52 mutant growth inhibition, active compounds read high
# Method in brief: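 Compounds are applied to a genetically defined yeast strain lacking normal DNA damage repair, and inhibition of growth is expressed relative to cultures given vehicle only.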
# [2] = NCI Yeast Anticancer Drug Screen. Data for the wt1 strain (AID 149);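 note: 0% = growth of vehicle-treated wt1 cultures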; conditions: S. cerevisiae wt1 strain (SPY 50644) growth inhibition, active compounds read high
# Method in brief: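 The wt1 strain was treated with compounds, and growth was compared with vehicle-treated cultures to give inhibition.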
# [3] = NCI Yeast Anticancer Drug Screen. Data for the rad50EPP+ strain (AID 151);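 note: 0% = growth of vehicle-treated control cultures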; conditions: S. cerevisiae rad50 mutant strain, active compounds read high
# Method in brief: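 Compounds were applied to the rad50EPP+ yeast strain, which bears a defined DNA repair alteration, and growth inhibition was determined relative to vehicle-treated cultures.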
# [4] = NCI Yeast Anticancer Drug Screen. Data for the mgt1 strain (AID 153); conditions: S. cerevisiae mgt1 mutant growth inhibition, active compounds read high
# Method in brief: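 Strain: mgt1 yeast, one of a set carrying defined DNA damage repair or cell cycle control alterations. Compound-treated growth compared with vehicle.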
# [5] = NCI Yeast Anticancer Drug Screen. Data for the rad50 strain (AID 155);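 note: 0% = growth of vehicle-only cultures of the same strain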; conditions: S. cerevisiae rad50 strain growth inhibition, active compounds read high
# Method in brief: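 Cells are treated with compound, grown, and their growth is then scored against vehicle-only cultures of the same repair-deficient yeast strain.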
# [6] = NCI Yeast Anticancer Drug Screen. Data for the mec2-1 strain (AID 157); conditions: S. cerevisiae mec2-1 strain, active compounds read high
# Method in brief: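 Strain: mec2-1 (DNA repair/cell cycle alteration). Compound exposure, then growth measured; inhibition expressed relative to vehicle.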
# [7] = NCI Yeast Anticancer Drug Screen. Data for the sgs1 mgt1 strain (AID 161);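 note: 0% = growth of cultures given vehicle only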; conditions: S. cerevisiae sgs1 mgt1 strain, active compounds read high
# Method in brief: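 Inhibition of yeast growth, normalised to vehicle-treated controls, is reported for a strain bearing genetic alterations in DNA damage repair.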
# [8] = NCI Yeast Anticancer Drug Screen. Data for the CLN2oe strain (AID 163);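 note: 0% = growth of vehicle-only control cultures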; conditions: S. cerevisiae CLN2oe strain, active compounds read high
# Method in brief: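 Growth of a genetically modified yeast strain is measured after compound exposure and compared with cultures given vehicle alone.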
# [9] = NCI Yeast Anticancer Drug Screen. Data for the bub3 strain (AID 167); conditions: S. cerevisiae bub3 mutant strain, active compounds read high
# Method in brief: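 Part of a panel of yeast mutants defective in DNA damage repair or cell cycle regulation. Each strain is grown with compound, and inhibition is calculated relative to solvent-treated cultures.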
# [10] = NCI Yeast Anticancer Drug Screen. Data for the wt2 strain (AID 169);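 note: 0% = growth of vehicle-treated yeast cultures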; conditions: S. cerevisiae wt2 strain growth inhibition, active compounds read high
# Method in brief: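 This strain belongs to a panel of yeast strains with defined genetic alterations in DNA damage repair or cell cycle control. Compounds are applied, and growth inhibition is measured against vehicle-treated cultures.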
# [11] = NCI Yeast Anticancer Drug Screen. Data for the mlh1 strain (AID 171);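 note: 0% = growth of vehicle-treated control cultures of the same strain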; conditions: S. cerevisiae mlh1 strain growth inhibition, active compounds read high
# Method in brief: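 Growth of the mutant yeast strain after compound exposure, expressed as inhibition relative to vehicle-only controls.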
# [12] = NCI Yeast Anticancer Drug Screen. Data for the mlh1 rad18 strain (AID 175); conditions: S. cerevisiae mlh1 rad18 strain growth inhibition, active compounds read high
# Method in brief: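 Read-out is yeast growth inhibition, calculated against vehicle-only controls. The compound was applied to a strain engineered with DNA damage repair alterations.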
# [13] = NCI Yeast Anticancer Drug Screen. Data for the cln2 rad14 strain (AID 165);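 note: 0% = growth equal to vehicle treated cultures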; conditions: S. cerevisiae cln2 rad14 strain, active compounds read high
# Method in brief: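 Compounds are applied to the cln2 rad14 yeast strain, and growth is then compared with that of vehicle-treated cultures to give inhibition.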
# [14] = NCI Yeast Anticancer Drug Screen. Data for the sgs1 strain (AID 173);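 note: 0% = growth of vehicle-only control cultures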; conditions: S. cerevisiae sgs1 mutant, active compounds read high
# Method in brief: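 Growth of a yeast strain bearing a defined genetic alteration is measured after compound treatment. Inhibition is expressed relative to vehicle-only controls.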
# [15] = NCI Yeast Anticancer Drug Screen. Data for the rad18 strain (AID 177); conditions: S. cerevisiae rad18 mutant growth inhibition, active compounds read high
# Method in brief: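 Growth of the mutant yeast strain after compound exposure, normalised to vehicle-only cultures.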
# [16] = at 5.0 µM (retest, dose inferred, filed as 0.5)
# [17] = at 50.0 µM (retest, dose inferred, filed as 5.0)
compound,measurement,setting,value
CCc1cc(O)c(Cl)c(C)c1Cl,growth inhibition,[1]; at 1.2 µM,-5%
same,growth inhibition,[1]; at 3.7 µM,6%
same,growth inhibition,[1]; at 11.0 µM,-8%
same,growth inhibition,[1]; at 33.0 µM,14%
same,growth inhibition,[1]; at 100.0 µM,75% (active)
same,growth inhibition,[2]; at 1.2 µM,7%
same,growth inhibition,[2]; at 3.7 µM,21%
same,growth inhibition,[2]; at 11.0 µM,14%
same,growth inhibition,[2]; at 33.0 µM,20%
same,growth inhibition,[2]; at 100.0 µM,87% (active)
same,growth inhibition,[3]; at 1.2 µM,-12%
same,growth inhibition,[3]; at 3.7 µM,0%
same,growth inhibition,[3]; at 11.0 µM,-13%
same,growth inhibition,[3]; at 33.0 µM,40%
same,growth inhibition,[3]; at 100.0 µM,90% (active)
same,growth inhibition,[4]; at 1.2 µM,14%
same,growth inhibition,[4]; at 3.7 µM,3%
same,growth inhibition,[4]; at 11.0 µM,28%
same,growth inhibition,[4]; at 33.0 µM,73% (active)
same,growth inhibition,[4]; at 100.0 µM,96% (active)
same,growth inhibition,[5]; at 1.2 µM,-29%
same,growth inhibition,[5]; at 3.7 µM,-19%
same,growth inhibition,[5]; [16],42%
same,growth inhibition,[5]; at 11.0 µM,-31%
same,growth inhibition,[5]; at 33.0 µM,43%
same,growth inhibition,[5]; [17],77% (active)
same,growth inhibition,[5]; at 50.0 µM,29.6%
same,growth inhibition,[5]; at 100.0 µM,97% (active)
same,growth inhibition,[6]; at 1.2 µM,-8%
same,growth inhibition,[6]; at 3.7 µM,-5%
same,growth inhibition,[6]; [16],44%
same,growth inhibition,[6]; at 11.0 µM,-13%
same,growth inhibition,[6]; at 33.0 µM,3%
same,growth inhibition,[6]; [17],86% (active)
same,growth inhibition,[6]; at 50.0 µM,34.9%
same,growth inhibition,[6]; at 100.0 µM,73% (active)
same,growth inhibition,[7]; [16],-9%
same,growth inhibition,[7]; [17],33%
same,growth inhibition,[7]; at 50.0 µM,45.5%
same,growth inhibition,[8]; at 1.2 µM,18%
same,growth inhibition,[8]; at 3.7 µM,-21%
same,growth inhibition,[8]; at 11.0 µM,1%
same,growth inhibition,[8]; at 33.0 µM,28%
same,growth inhibition,[8]; at 100.0 µM,71% (active)
same,growth inhibition,[9]; at 1.2 µM,-11%
same,growth inhibition,[9]; at 3.7 µM,11%
same,growth inhibition,[9]; [16],21%
same,growth inhibition,[9]; at 11.0 µM,5%
same,growth inhibition,[9]; at 33.0 µM,31%
same,growth inhibition,[9]; [17],49%
same,growth inhibition,[9]; at 50.0 µM,69.5%
same,growth inhibition,[9]; at 100.0 µM,85% (active)
same,growth inhibition,[10]; at 1.2 µM,-33%
same,growth inhibition,[10]; at 3.7 µM,-29%
same,growth inhibition,[10]; at 11.0 µM,-25%
same,growth inhibition,[10]; at 33.0 µM,20%
same,growth inhibition,[10]; at 100.0 µM,90% (active)
same,growth inhibition,[11]; at 1.2 µM,18%
same,growth inhibition,[11]; at 3.7 µM,5%
same,growth inhibition,[11]; at 11.0 µM,17%
same,growth inhibition,[11]; at 33.0 µM,40%
same,growth inhibition,[11]; at 100.0 µM,81% (active)
same,growth inhibition,[12]; [16],48%
same,growth inhibition,[12]; [17],93% (active)
same,growth inhibition,[12]; at 50.0 µM,13.9%
CN(C)/C=C/c1nnc([N+](=O)[O-])s1,growth inhibition,[1]; at 1.2 µM,-2%
same,growth inhibition,[1]; at 3.7 µM,-3%
same,growth inhibition,[1]; at 11.0 µM,5%
same,growth inhibition,[1]; at 33.0 µM,28%
same,growth inhibition,[1]; at 100.0 µM,98% (active)
same,growth inhibition,[2]; at 1.2 µM,-7%
same,growth inhibition,[2]; at 3.7 µM,-8%
same,growth inhibition,[2]; at 11.0 µM,-10%
same,growth inhibition,[2]; at 33.0 µM,-1%
same,growth inhibition,[2]; at 100.0 µM,98% (active)
same,growth inhibition,[3]; at 1.2 µM,1%
same,growth inhibition,[3]; at 3.7 µM,12%
same,growth inhibition,[3]; at 11.0 µM,35%
same,growth inhibition,[3]; at 33.0 µM,65%
same,growth inhibition,[3]; at 100.0 µM,96% (active)
same,growth inhibition,[4]; at 1.2 µM,-7%
same,growth inhibition,[4]; at 3.7 µM,-5%
same,growth inhibition,[4]; at 11.0 µM,-5%
same,growth inhibition,[4]; at 33.0 µM,-5%
same,growth inhibition,[4]; at 100.0 µM,98% (active)
same,growth inhibition,[5]; at 1.2 µM,-8%
same,growth inhibition,[5]; at 3.7 µM,-3%
same,growth inhibition,[5]; [16],-144%
same,growth inhibition,[5]; at 11.0 µM,49%
same,growth inhibition,[5]; at 33.0 µM,94% (active)
same,growth inhibition,[5]; [17],90% (active)
same,growth inhibition,[5]; at 50.0 µM,95% (active)
same,growth inhibition,[5]; at 100.0 µM,97% (active)
same,growth inhibition,[6]; at 1.2 µM,4%
same,growth inhibition,[6]; at 3.7 µM,0%
same,growth inhibition,[6]; [16],-48%
same,growth inhibition,[6]; at 11.0 µM,-6%
same,growth inhibition,[6]; at 33.0 µM,1%
same,growth inhibition,[6]; [17],4%
same,growth inhibition,[6]; at 50.0 µM,76.2% (active)
same,growth inhibition,[6]; at 100.0 µM,90% (active)
same,growth inhibition,[7]; [16],-63%
same,growth inhibition,[7]; [17],80% (active)
same,growth inhibition,[7]; at 50.0 µM,94% (active)
same,growth inhibition,[8]; at 1.2 µM,-2%
same,growth inhibition,[8]; at 3.7 µM,-3%
same,growth inhibition,[8]; at 11.0 µM,-2%
same,growth inhibition,[8]; at 33.0 µM,9%
same,growth inhibition,[8]; at 100.0 µM,97% (active)
same,growth inhibition,[13]; [16],-63%
same,growth inhibition,[13]; [17],-23%
same,growth inhibition,[13]; at 50.0 µM,28.6%
same,growth inhibition,[9]; at 1.2 µM,-5%
same,growth inhibition,[9]; at 3.7 µM,-2%
same,growth inhibition,[9]; [16],-65%
same,growth inhibition,[9]; at 11.0 µM,-3%
same,growth inhibition,[9]; at 33.0 µM,6%
same,growth inhibition,[9]; [17],77% (active)
same,growth inhibition,[9]; at 50.0 µM,96% (active)
same,growth inhibition,[9]; at 100.0 µM,98% (active)
same,growth inhibition,[10]; at 1.2 µM,-1%
same,growth inhibition,[10]; at 3.7 µM,-1%
same,growth inhibition,[10]; at 11.0 µM,-2%
same,growth inhibition,[10]; at 33.0 µM,7%
same,growth inhibition,[10]; at 100.0 µM,98% (active)
same,growth inhibition,[11]; at 1.2 µM,5%
same,growth inhibition,[11]; at 3.7 µM,-8%
same,growth inhibition,[11]; at 11.0 µM,-1%
same,growth inhibition,[11]; at 33.0 µM,41%
same,growth inhibition,[11]; at 100.0 µM,99% (active)
same,growth inhibition,[14]; at 1.2 µM,-2%
same,growth inhibition,[14]; at 3.7 µM,-4%
same,growth inhibition,[14]; at 11.0 µM,-1%
same,growth inhibition,[14]; at 33.0 µM,24%
same,growth inhibition,[14]; at 100.0 µM,98% (active)
same,growth inhibition,[12]; [16],-115%
same,growth inhibition,[12]; [17],77% (active)
same,growth inhibition,[12]; at 50.0 µM,89.8% (active)
same,growth inhibition,[15]; at 1.2 µM,0%
same,growth inhibition,[15]; at 3.7 µM,5%
same,growth inhibition,[15]; at 11.0 µM,21%
same,growth inhibition,[15]; at 33.0 µM,56%
same,growth inhibition,[15]; at 100.0 µM,97% (active)
